Source: PubChem
TRHR PAM: qHTS for Small Molecule Agonists and Allosteric Enhancers of Human TRH Receptor: Primary Screen for Enhancers | 0.66% of 360,000 active | TRHR cells, fluo-8 calcium fluorescence, EC20 TRH enhancement | enhancement, % at 2 µM; in the data active means enhancement above about 30%
Target sequence (P34981 whole entry, looked up): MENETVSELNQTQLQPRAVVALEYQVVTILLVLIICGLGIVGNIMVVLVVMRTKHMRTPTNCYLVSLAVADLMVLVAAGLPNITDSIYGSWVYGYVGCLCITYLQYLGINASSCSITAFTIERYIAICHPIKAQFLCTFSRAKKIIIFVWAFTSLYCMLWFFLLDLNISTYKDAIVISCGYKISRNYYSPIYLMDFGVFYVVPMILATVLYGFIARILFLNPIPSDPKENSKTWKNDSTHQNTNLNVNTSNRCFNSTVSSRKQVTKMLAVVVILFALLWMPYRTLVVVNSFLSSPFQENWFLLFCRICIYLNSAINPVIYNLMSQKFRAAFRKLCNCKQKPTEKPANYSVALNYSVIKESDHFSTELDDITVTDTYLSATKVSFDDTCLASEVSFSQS
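Enhancer read-out: after compound pinning and an initial kinetic agonist-mode read, an EC20 of TRH (10 nM final) was injected and fluo-8 calcium signal (Ex 480/Em 530) followed at 1 s/cycle for 100 cycles in TRHR-expressing cells.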
TRHR agonist: qHTS for Small Molecule Agonists and Allosteric Enhancers of Human TRH Receptor: Primary Screen for Agonists. activation, % at 2 µM. 0.18% of 360,000 active. TRHR cells, calcium flux fluo-8, FDSS agonist mode. Thyrotropin-releasing hormone receptor (Homo sapiens), P34981
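Agonist-mode FDSS calcium read (Ex 480/Em 530, 1 s cycles) in 1536-well TRHR cells with fluo-8 dye, after 10-cycle baseline and 23 nL compound addition; TRH at EC20 (10 nM final) added afterwards for the enhancer phase.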
D1 antagonist: Antagonist of Human D 1 Dopamine Receptor: qHTS | HEK293 TREx D1 cells, calcium flux, dopamine EC80; hits give low values | activity change, negative = inhibition, % at 10 µM | 3.2% of 360,000 active; in the data active means activity change below about -30%
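Using tetracycline-induced force-coupled D1 Hek293 cells and a calcium dye, signals were followed for 180 s after compound, then for 180 s after EC80 dopamine, to detect inhibitors.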
D1 potentiator: Potentiators of Human D1 Dopamine Receptor: qHTS; D(1A) dopamine receptor (Homo sapiens), P21728; HEK293 TREx D1 cells, calcium flux, dopamine EC20 potentiation; potentiation, % at 10 µM; 0.036% of 360,000 active; in the data active means potentiation above about 30%
D1 agonist: Allosteric Agonists of the Human D1 Dopamine Receptor: qHTS. D(1A) dopamine receptor (Homo sapiens), P21728. HEK293 T-REx D1 cells, calcium flux, agonist mode. activation, % at 2 µM. 1% of 360,000 active
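Agonism was scored from calcium flux recorded over 180 s (1 read/s) after pintool compound addition, following a 10-cycle baseline. Cells were inducible force-coupled HEK293 TREx D1, plated overnight at 30 C and loaded with no-wash calcium dye.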
Large screens that a line does not name were inactive; ! = not active in a repeat. Shown are actives, neighbours in structure and some others; about 4.7% of the full set was active somewhere. Unless noted, no stated cut-off is given here; in the data, active means activation above about 30%; inactive means the rest.

Cc1ccnc(NS(=O)(=O)c2ccc(N3C(=O)Nc4ccccc4N3O)cc2)c1	none
CC1CCCC(C)N1C(=O)COC(=O)CNC(=O)c1ccc(Cl)cc1Cl (stereo unspecified)	TRHR PAM 33.5
Cc1ccc(C)c(N2CCN(C(=O)CCS(=O)(=O)c3cc4c(cc3Cl)NC(=O)CO4)CC2)c1	none
CCN(CC)S(=O)(=O)c1ccc(Cl)c(C(=O)NC2CCN(Cc3ccccc3)CC2)c1	none
COc1ccc(C(=O)Nc2cccc(OCc3cc(=O)n4c5c(sc4n3)CCCC5)c2)cc1OC	none
Cn1cc(CN2CCC(C(=O)Nc3cccc(-c4cccc(F)c4)c3)CC2)cn1	none
CCOC(=O)c1c(C)oc2nc(C)nc(NCCCN3CCN(c4cccc(C)c4)C(C)C3)c12 (stereo unspecified)	TRHR PAM 37.7
COc1ccc(-n2nc([N+](=O)[O-])c(=NCCc3ccc(C)cc3)n2O)cc1	none
CCOc1ccc(CNC(=O)C2CCN(C(=O)N3CC(C)Oc4ccccc43)CC2)cc1 (stereo unspecified)	D1 antagonist -38
COc1ccc(-c2onc(C)c2C)cc1S(=O)(=O)NC1CCC(C)CC1 (stereo unspecified)	none
CC1=C(C(=O)NCc2cccc(Cl)c2)C2(CCCCCC2)OC1=O	D1 antagonist -31
CCN(CC(=O)Nc1ccc2c(c1)OCCO2)C(=O)C1CC(=O)N(c2ccc(OC)cc2OC)C1 (stereo unspecified)	none
CCOC(=O)c1ccc(CN(Cc2ccccc2C)S(=O)(=O)c2ccc(C(C)(C)C)cc2)cc1	none
Fc1ccc2[nH]c3c(NCc4ccccc4)ncnc3c2c1	D1 antagonist -40.3
CCOC(=O)N1CCC(NC(=O)c2cnn(-c3ccc(F)cc3F)c2C2CCN(C(=O)OC(C)(C)C)CC2)CC1	none
Cc1ccnc(N=Cc2nc(-c3ccccc3Br)oc2O)c1	none
Cc1cc(C)c2c(=O)cc(C(=O)Nc3sc4c(c3C(=O)NCc3ccccc3)CCCC4)oc2c1	D1 antagonist -86.2
CCc1ccc(N/C(SC)=C(/C#N)C(N)=O)cc1	none
Cc1cccc(C(=O)Nc2ccc(C(=O)N/N=C/c3ccc(C)o3)cc2)c1	D1 antagonist -48
CCCN1C(=O)/C(=C\C=C2\N(CC)c3ccccc3C2(C)C)SC1=S	TRHR agonist 36, D1 agonist 92
CCOC(=O)Cc1csc(SCC(=O)NC2CCCCC2)n1	none
CCc1nnc(N/N=C\c2ccc(OC(C)=O)c(OC)c2)n1N	none
Cc1c(Cl)cccc1NC(=O)Nc1nnc(N2CCCCCC2)s1	none
O=C(Nc1cccc(F)c1)c1sc(Cl)nc1-c1ccccc1	D1 antagonist -36
CCN1C(=O)c2ccccc2Sc2ccc(NC(=O)c3ccc(C)c(F)c3)cc21	D1 antagonist -72
COc1ccc(-c2nn(-c3ccccc3)cc2C(=O)Nc2ccccc2OC)cc1	TRHR PAM 43.9
COc1cc(OC)c(NC(=O)CSc2cc(=O)n(C)c3ccc(Cl)cc23)cc1Cl	TRHR PAM 40
Cn1c(Sc2ccc(Br)cc2)c(C=O)c2ccccc21	D1 antagonist -63.3
CCOC(=O)C1=NN(c2ccccc2)C2C(=O)N(c3ccccc3OC)C(=O)C12 (stereo unspecified)	none
Cc1ccc(NC(=O)C(=O)NCC2OCCc3ccccc32)cc1 (stereo unspecified)	TRHR PAM 33
Cc1nc2c3ccccc3nc(NNC(=O)CCC(=O)N3CCN(c4cc(Cl)ccc4C)CC3)n2n1	none
Cc1cccc2sc(N(Cc3cccnc3)C(=O)CCc3ccccc3)nc12	D1 agonist 56.2 (no result: D1 antagonist)
CCN(CC)P(=O)(c1ccccc1)c1c(C)nc2ccccn12 (stereo unspecified)	none (no result: D1 potentiator)
Cc1ccccc1OCCn1c(C)nc2ccccc21	D1 antagonist -41.4
COc1ccc(-c2nc(-c3ccccc3)c(-c3ccc(F)cc3)[nH]2)c(OC)c1C	none
CCOC(=O)N1CCc2c(sc3c2c(=O)n(Cc2ccccc2)c(=O)n3Cc2cccc(Cl)c2)C1	none
O=C(NCc1ccncc1)Nc1cccc([N+](=O)[O-])c1	none
O=C(CCc1ccccc1)NC1CC(=O)N(c2cccc(F)c2)C1 (stereo unspecified)	TRHR PAM 37 (no result: D1 antagonist)
